Screening data from PubChem.
TDP-43 yeast inh: rescues yeast growth from TDP-43 toxicity; AID 652104; Potency, µM (doses to about 46.1 µM), inactives show at the top dose growth rescue (activation), actives largely listed as activators; TDP-43 expressing yeast growth rescue, BacTiter-Glo, 24 h; 1.8% of 410,000 active; also: % of control where 0% means no effect; nearly all actives have a fitted effect of over 50% in size
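Luminescence from BacTiter-Glo reports growth of TDP-43-expressing yeast after 24 hr at 30 deg C with compound. Cells were raffinose-pregrown to mid-log, then seeded in galactose medium at OD600=0.02.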
aSyn yeast inh: alpha-synuclein toxicity inhibition in yeast | Yeast expressing alpha-synuclein, growth rescue, BacTiter-Glo, 24 h | Potency, µM (top dose mostly 46.1 µM), inactives show at the highest dose growth rescue (activation), most hits filed as activators | 0.14% of 370,000 active | AID 652106; also: % of control where 0% means no effect; nearly all actives have a fitted effect of over 65% in size
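Rescue of yeast growth: cells expressing toxic alpha-synuclein, induced in galactose at OD600 0.02, incubated with compound 24 h at 30 C. ATP luminescence quantified growth; inhibitors of toxicity appear as activators.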
Mito fusion act: mitochondrial division inhibition or fusion activation; S. cerevisiae fusion-defective mutant growth rescue, CellTiterGlo 48 h; Potency, µM (highest dose often 46.1 µM), for the others: at the highest dose growth rescue (activation), usual class: activators; 0.23% of 320,000 active; AID 485298; also: % of control where 0% means no effect; nearly all actives have a fitted effect of over 45% in size
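S. cerevisiae fusion-defective temperature-sensitive mutants (e.g. fzo1-1, mgm1-5) grown 48 h at 37C in YPEG (ethanol/glycerol non-fermentable) medium with 23 nl compound per well; growth rescue read as CellTiterGlo luminescence.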
FUS yeast rescue: FUS proteinopathy suppression in yeast | S. cerevisiae FUS-expressing, growth rescue, OD600, 24 h | Potency, µM (doses to about 76.6 µM), usual class: activators | 0.24% of 390,000 active | AID 1347120;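 also: plate controls were DMSO vehicle for no effect and reference control for full effect; nearly all actives have a fitted effect of over 55% in size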
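Galactose (2%) drives FUS expression in yeast precultured in raffinose; seeding density OD 0.005. Test compounds incubated 24hr at 30C and 99% humidity before absorbance at 600 nm was measured.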
Abeta rescue: A-beta toxicity reversal in yeast; yeast expressing A-beta42, growth rescue, OD600, 48 h; response scale: 0% DMSO, 100% iron-clioquinol control; Potency, µM (highest dose often 46.1 µM), actives largely listed as activators; 0.063% of 410,000 active; also: nearly all actives have a fitted effect of over 55% in size
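Yeast growth medium received pinned compounds, then yeast cells expressing toxic A-beta were added; plates incubated at 30 C for 48 hr. Growth read as absorbance at 600 nm, normalized to DMSO and equimolar FeCl3 plus clioquinol controls.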
* hit, by the source's call; i = inactive; ? = inconclusive; . = no result shown; ! = not confirmed by another sample; [ ] = dose if it differs, or a comment. Most compounds without a hit are left out; they make up all but 2.2% or so of the library. Calls follow the shape of the dose curve; as a rule, active = well fitted curve in the direction sought with a large enough effect; inconclusive = small, poorly fitted or top-dose-only effect, or another doubt; inactive = no such curve, though single readings can be large; an effect the other way counts as inactive or inconclusive. Potency is read from the fitted curve at half-maximal effect.

SMILES | TDP-43 yeast inh | aSyn yeast inh | Mito fusion act | FUS yeast rescue | Abeta rescue
CC(=O)N/C(=C/c1ccccc1)c1ccncc1 | . | 1% | . | . | .
COc1cccc(C(=O)c2sc(Nc3ccc(C)cc3C)c(S(=O)(=O)c3ccccc3)c2N)c1 | 20% | . | . | i | i
COc1ccc(-c2nc3scc(CCNS(=O)(=O)c4ccccc4F)n3n2)cc1 | 22µM* | . | . | i | i
CCOC(=O)N1CCN(C(=O)c2ccc3nc(-c4ccccc4)c(-c4ccccc4)nc3c2)CC1 | 18µM* | 4% | ? | ? | i
Cc1ccc(C)c(NS(=O)(=O)c2ccc(-c3coc(C)n3)cc2)c1 | 13µM* | 4% | 7% | i | i
CCc1ccc2c(c1)-c1ccccc1S(=O)(=O)N2CC(=O)N1CCC(C)CC1 | 2% | . | . | i | i
COc1ccc2nc3oc(C(=O)N4CC(C)CC(C)C4)cc3cc2c1 (configuration not stated) | 13µM* | 8% | 8% | i | i
CC(C)(C)C(=O)Nc1nnc(SCc2ccc(F)cc2)s1 | 18µM* | . | 9% | i | ?
C(=C\c1ccccc1)/CNn1cnnc1 | 8% | 2% | 2% | . | i
O=C(NC1CCCC1)c1cc2c(ccc3ccccc32)o1 | 11% | -3% | -4% | . | i
Clc1ccccc1-c1cnc2sc(NCc3ccc4c(c3)OCO4)nn12 | 4µM* | 7% | . | i | i
COc1cccc(CNc2nccn(-c3cc(C)cc(C)c3)c2=O)c1 | 18µM* | . | . | i | i
COc1ccc(-c2ccc(CN3C(C(C)C)C(=O)N(Cc4cn(CC5CCCCC5)nn4)CCS3(=O)=O)cc2)cc1OC (configuration not stated) | -8% | 16% | . | 25µM* | i
Cc1cc(C)n(-c2nc(-c3ccccc3)cs2)n1 | -1% | -18% | -8% | i | i
COc1ccc(NC(=O)c2cc(-c3cc(F)ccc3OC)n[nH]2)cc1OC | 35µM* | -2% | . | i | i
O=C(Nc1cccc(F)c1)Nc1nnc([C@@H]2O[C@H](CO)[C@@H](O)[C@H]2O)s1 | 20% | -12% | . | i | i
COC(=O)CCC(=O)Nc1sc(Cc2ccccc2)c(C)c1C(N)=O | -22%[0.397 µM] | -6% | 6% | i | i
COC(=O)[C@]12C[C@H](CC(=O)NCc3ccc(C)o3)C(=O)N(Cc3cccc4ccccc34)C1=C[C@H](C1CCCC1)O[C@@H]2C | . | . | . | 28µM* | .
COc1ccc2oc(C(=O)N3CCCc4ccccc43)c(C)c2c1 | 16µM* | -15% | ? | i | i
Cc1ccc(S(=O)(=O)N(CC(=O)Nc2cccc(C)c2C)C(=O)N2CCN(C)CC2)cc1 | 3% | -3% | 3% | i | i
CSc1ccc(S(=O)(=O)Nc2ccc3c4c(cccc24)CC3)cc1 | 14% | 13µM* | -9% | i | i
COc1ccc(Cn2cc(CN3[C@@H](C)COc4cc(Br)ccc4S3(=O)=O)nn2)cc1 | . | . | . | i | .
CCCCC(=O)NNC(=S)NC(=O)c1cccc([N+](=O)[O-])c1 | 14µM* | ? | -4% | i | i
NC(CCc1ccccc1)c1csc(Nc2cnccn2)n1 (configuration not stated) | 10% | 3% | . | i | i
Nc1n[nH]c(N)c1N=Nc1ccc(Cl)cc1 | 7% | -2% | -3% | . | i
SMILES | TDP-43 yeast inh | aSyn yeast inh | Mito fusion act | FUS yeast rescue | Abeta rescue
Cc1cccc(-c2cnc3cccnn23)c1 | 10% | 2% | . | i | i
c1ccc(-c2csc(-n3cnnn3)n2)cc1 | 11µM* | 1% | 2% | i | i
CC[C@@H](C)C(NC(=O)OC(C)(C)C)c1cn([C@@H](CCCCNC(=O)OC(C)(C)C)C(=O)N2CCN(C(=O)OC(C)(C)C)CC2)nn1 (some centres not stated) | 0% | 3% | -4% | i | i
CC(=O)c1ccc(N2CCN(C(=O)CCCCn3c(=O)[nH]c4ccccc4c3=O)CC2)cc1 | -5%[9.22 µM] | . | . | i | i
COc1cccc(N2CCN(C3CC(=O)N(c4ccc(F)c(Cl)c4)C3=O)CC2)c1 (configuration not stated) | 13µM* | -7% | -1% | i | i
O=S(=O)(Nc1ccc(F)c(Cl)c1)c1ccc(Br)s1 | ? | . | . | i | i
Cc1nn2c(COc3ccc(NC(=O)c4ccccc4Cl)cc3)nnc2c2ccccc12 | -4% | ? | 19% | 22µM* | i
CC(=O)Nc1ccccc1 | 20% | -2% | . | i | i
CC(O)CNc1nc2sc3c(c2c(=O)n1CCc1ccccc1)CCCCC3 (configuration not stated) | -9%[0.397 µM] | -45% | 20µM* | ? | i
Cc1cccc2c1[nH]c1nc(N/N=C\c3ccco3)nnc12 | . | . | -3% | . | .
CCOc1ccc(NC(=O)CN2CCN(CC(=O)Nc3ccccc3OCC)CC2)cc1 | 10% | . | . | i | i
O=C(Nc1nc(OCCN2CCCC2=O)cnc1/C=C\c1ccccc1)c1cc2ccccc2s1 | 19% | ? | . | 40µM* | i
COc1ccc(-c2csc(C)n2)cc1Br | 11µM* | 1% | -2% | i | i
Clc1cccc(CON/C=N/c2ncnc3sccc23)c1 | 3.5µM* | -14% | -24% | i | i
O=S1(=O)C[C@H](N2CCN(CCO)CC2)[C@@H](COCc2ccccc2)N1 | 11% | -12% | . | i | i
Cc1ccc(Cc2c(-c3cccc(Cl)c3)nc3ccc(Br)cn23)cc1 | ? | -20% | . | ? | i
COc1ccccc1NC(=O)CN(c1cc(C)cc(C)c1)S(=O)(=O)c1c(C)[nH]c(=O)[nH]c1=O | 1% | . | . | i | i
CCCc1nc(SCC(=O)N2CCCc3ccccc32)c2c(=O)n(C)c(=O)n(C)c2n1 | 35µM* | 13% | ? | i | i
CCOc1cc(C)c(S(=O)(=O)N2CCCCC2)cc1C | ? | 16µM* | ? | i | ?
COCc1cccc(-c2csc(C(C)(O)c3ccccc3)n2)c1 (configuration not stated) | 35µM* | -4% | . | i | i
O=C(COCc1ccccc1)N[C@@H]1c2ccccc2CC[C@@H]1OCc1ccccc1 | 6% | -2% | . | i | i
Cc1cccc2c(C(=O)N3CCN(C(=O)c4ccco4)CC3)cc(-c3cccc(Br)c3)nc12 | 28µM* | 11% | 5% | i | i
CCCCCCCCN1C(=O)[C@@H](CC(=O)N2CCN(C(=O)C3CC3)CC2)C[C@@]2(C(=O)OC)C1=C[C@H](C(C)C)O[C@@H]2C1CC1 | . | . | . | 28µM* | .
O=C(CCSCc1cccc(Cl)c1)NCCc1ccc(Cl)cc1 | 11µM*! | 2% | 24% | i | i
O=[N+]([O-])c1cn(Cc2ccc(Cl)cc2)cn1 | 11% | 7% | 1% | i | ?
CCc1nc2c(OCc3ccc(OC(F)F)cc3)cccn2c1N(C)C(=O)c1cccs1 | 0% | 2% | . | i | i
